Data on six compounds can be found in PubChem BioAssay (EPA / NIEHS).

One may read the AC50 as the midpoint of the concentration-response curve, whichever way the signal moves.

The source made the active and inactive calls. The calls were made as follows: active = hit-call score of the fitted dose curve at least 0.9, where 1 is the maximum; inactive = score below 0.9.

Read-out in test [1]: Vascular endothelial growth factor receptor 2 (Homo sapiens) (UniProt P35968)
The test is described as follows: BSK_4H_VEGFRII: BioMAP Diversity Plus: 4H Assay for Vascular endothelial growth factor receptor 2 (VEGFR2) Biomarker Activity (AID 2283031).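 As to AC50: cell-surface VEGFR2 protein level quantified by ELISA.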 To be noted: primary human endothelial cells (HUVEC); actives raise or lower the signal. The essentials:
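In this multiplexed HUVEC system, biomarker ELISA was performed after 24 h chemical exposure. Parallel SRB staining (TCA fixation, 560 nm) tracked cytotoxicity; DMSO served as baseline.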

Read-out in test [2]: Human Leukocyte Antigen - DR isotype (HLADR), HLA-DRA (gene 3122)
The test is described as follows: BSK_BE3C_HLADR: BioMAP Diversity Plus: BE3C Assay for Human Leukocyte Antigen - DR isotype (HLADR) Biomarker Activity (AID 2283032). The settings on record: primary human bronchial epithelial cells; actives raise or lower the signal. The essentials: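 ELISA read-out of HLA-DR on human lung bronchial epithelial primary cells, measured 24 h post-dosing. Both increases and decreases were scored relative to DMSO vehicle.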

Read-out in test [3]: Vascular cell adhesion molecule 1 (VCAM1), VCAM1 (gene 7412)
As to the kind of experiment: BSK_4H_VCAM1: BioMAP Diversity Plus: 4H Assay for Vascular cell adhesion molecule 1 (VCAM1) Biomarker Activity (AID 2283033).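 As to outcome: cell-surface VCAM-1 protein measured by ELISA.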 To be noted: primary human endothelial cells (HUVEC); actives raise or lower the signal. The essentials: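 ELISA read-out of VCAM-1 on human umbilical vein endothelium 24 hours after chemical dosing; gain or loss of signal was fitted relative to DMSO, with sulforhodamine B staining of parallel cultures flagging overt cytotoxicity.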

Read-out in test [4]: Interferon-gamma inducible Protein 10 (IP10), CXCL10 (gene 3627)
The test is described as follows: BSK_BE3C_IP10: BioMAP Diversity Plus: BE3C Assay for Interferon-gamma inducible Protein 10 (IP10) Biomarker Activity (AID 2283034). To be noted: primary human bronchial epithelial cells; actives raise or lower the signal. The essentials:
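Chemical is dosed onto human lung bronchial epithelial primary cells, cultures are incubated 24 h, and IP-10 is then quantified by ELISA. Gain or loss of signal is fitted in both directions relative to DMSO.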

Read-out in test [5]: Monokine induced gamma interferon (MIG), CXCL9 (gene 4283)
The test is described as follows: BSK_BE3C_MIG: BioMAP Diversity Plus: BE3C Assay for Monokine induced gamma interferon (MIG) Biomarker Activity (AID 2283035).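 As to outcome: MIG protein measured by ELISA in BE3C cultures after 24 h of dosing.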 The settings on record: primary human bronchial epithelial cells; actives raise or lower the signal. The essentials:
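Primary human bronchial epithelial cells treated for 24 h; MIG levels measured by ELISA, fitted bidirectionally versus DMSO. Parallel SRB total-protein staining assessed cytotoxicity.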

Read-out in test [6]: Transforming growth factor beta 1 (TGFb1), TGFB1 (gene 7040)
As to the kind of experiment: BSK_BE3C_TGFb1: BioMAP Diversity Plus: BE3C Assay for Transforming growth factor beta 1 (TGFb1) Biomarker Activity (AID 2283036;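 also: TGF-b1 protein level measured by ELISA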). To be noted: primary human bronchial epithelial cells; actives raise or lower the signal. The essentials:
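Primary human lung bronchial epithelial cells; compound exposure 24 h; TGF-b1 by ELISA; bidirectional fit, DMSO baseline. Parallel SRB total-protein staining for cytotoxicity.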

Read-out in test [7]: Plasminogen activator inhibitor-1 (PAI1), SERPINE1 (gene 5054)
The test is described as follows: BSK_BE3C_PAI1: BioMAP Diversity Plus: BE3C Assay for Plasminogen activator inhibitor-1 (PAI1) Biomarker Activity (AID 2283037). To be noted: primary human bronchial epithelial cells; actives raise or lower the signal. The essentials:
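Primary human lung bronchial epithelial cells; chemical dosing; 24 h; PAI-1 measured by ELISA; bidirectional fit referenced to DMSO as negative control.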

Read-out in test [8]: urokinase plasminogen activator (uPA), PLAU (gene 5328)
The test is described as follows: BSK_BE3C_uPA: BioMAP Diversity Plus: BE3C Assay for urokinase plasminogen activator (uPA) Biomarker Activity (AID 2283038).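 As to outcome: uPA protein level quantified by ELISA in cell cultures; uPA read one day after compound addition.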 To be noted: primary human bronchial epithelial cells; actives raise or lower the signal. The essentials:
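Using confluent primary human lung bronchial epithelial cultures, we dosed chemicals, waited 24 h, then ran a uPA ELISA, fitting bidirectionally against DMSO.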

Read-out in test [9]: Urokinase-type plasminogen activator receptor (uPAR), PLAUR (gene 5329)
As to the kind of experiment: BSK_BE3C_uPAR: BioMAP Diversity Plus: BE3C Assay for Urokinase-type plasminogen activator receptor (uPAR) Biomarker Activity (AID 2283039).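 As to outcome: cells exposed to compound for one day before measurement.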 The settings on record: primary human bronchial epithelial cells; actives raise or lower the signal. The essentials:
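Human bronchial epithelial primary cells; chemical exposure 24 h; uPAR by ELISA; bidirectional fit vs DMSO control.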

Read-out in test [10]: Interleukin-6 (IL6), IL6 (gene 3569)
As to the kind of experiment: BSK_CASM3C_IL6: BioMAP Diversity Plus: CASM3C Assay for Interleukin-6 (IL6) Biomarker Activity for (AID 2283040). To be noted: primary human coronary artery smooth muscle cells; actives raise or lower the signal.

Read-out in test [11]: Tissue plasminogen activator (tPA), PLAT (gene 5327)
The test is described as follows: BSK_BE3C_tPA: BioMAP Diversity Plus: BE3C Assay for Tissue plasminogen activator (tPA) Biomarker Activity (AID 2283041).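 As to outcome: tPA level quantified by ELISA one day after compound addition.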 The settings on record: primary human bronchial epithelial cells; actives raise or lower the signal. The essentials:
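Primary human lung bronchial epithelial cultures receive test chemical; after 24 h, tPA is quantified by ELISA, and gain or loss of signal is fitted bidirectionally relative to DMSO baseline.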

Read-out in test [12]: Interleukin-8 (IL8), CXCL8 (gene 3576)
As to the kind of experiment: BSK_CASM3C_IL8: BioMAP Diversity Plus: CASM3C Assay for Interleukin-8 (IL8) Biomarker Activity (AID 2283042).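 Also: IL-8 protein level quantified by ELISA.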 To be noted: primary human coronary artery smooth muscle cells; actives raise or lower the signal.

Read-out in test [13]: Human Leukocyte Antigen - DR isotype (HLADR), HLA-DRA (gene 3122)
The test is described as follows: BSK_CASM3C_HLADR: BioMAP Diversity Plus: CASM3C Assay for Human Leukocyte Antigen - DR isotype (HLADR) Biomarker Activity (AID 2283043).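 Also: cell-surface HLA-DR protein level quantified by ELISA.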 To be noted: primary human coronary artery smooth muscle cells; actives raise or lower the signal.

Read-out in test [14]: Macrophage colony-stimulating factor (MCSF), CSF1 (gene 1435)
The test is described as follows: BSK_CASM3C_MCSF: BioMAP Diversity Plus: CASM3C Assay for Macrophage colony-stimulating factor (MCSF) Biomarker Activity (AID 2283044).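 Also: M-CSF protein amount quantified by ELISA after 24 h exposure.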 To be noted: primary human coronary artery smooth muscle cells; actives raise or lower the signal.

Read-out in test [15]: Low-density lipoprotein receptor (LDLR), LDLR (gene 3949)
The test is described as follows: BSK_CASM3C_LDLR: BioMAP Diversity Plus: CASM3C Assay for Low-density lipoprotein receptor (LDLR) Biomarker Activity (AID 2283045).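 Also: LDLR protein level on the cell surface quantified by ELISA.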 To be noted: primary human coronary artery smooth muscle cells; actives raise or lower the signal.

Read-out in test [16]: Monocyte Chemoattractant Protein-1 (MCP1), CCL2 (gene 6347)
The test is described as follows: BSK_CASM3C_MCP1: BioMAP Diversity Plus: CASM3C Assay for Monocyte Chemoattractant Protein-1 (MCP1) Biomarker Activity (AID 2283046).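 Also: MCP-1 level quantified by ELISA 24 h after dosing.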 The settings on record: primary human coronary artery smooth muscle cells; actives raise or lower the signal.

Test [17] is described as follows: BSK_CASM3C_Proliferation: Cell Proliferation Assessment in the BioMAP Diversity Plus: CASM3C Assay (AID 2283047).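 Also: sulforhodamine B total protein stain as relative cell number at 560 nm; sub-confluent cells exposed 48 h before staining; fitted both ways against DMSO so gain or loss of cell number.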 To be noted: primary human coronary artery smooth muscle cells.
Read-out in test [18]: Monokine induced gamma interferon (MIG), CXCL9 (gene 4283)
The test is described as follows: BSK_CASM3C_MIG: BioMAP Diversity Plus: CASM3C Assay for Monokine induced gamma interferon (MIG) Biomarker Activity (AID 2283048). The settings on record: primary human coronary artery smooth muscle cells; actives raise or lower the signal.

Read-out in test [19]: serum amyloid A (SAA), SAA1 (gene 6288)
As to the kind of experiment: BSK_CASM3C_SAA: BioMAP Diversity Plus: CASM3C Assay for serum amyloid A (SAA) Biomarker Activity (AID 2283049).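 Also: SAA protein level quantified by ELISA.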 The settings on record: primary human coronary artery smooth muscle cells; actives raise or lower the signal.

The nature of test [20]: BSK_CASM3C_SRB: Viability Assessment in the BioMAP Diversity Plus: CASM3C Assay (AID 2283050).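 Also: total protein by SRB staining as cytotoxicity measure in parallel cultures.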 To be noted: primary human coronary artery smooth muscle cells.

As to `ClC(Cl)=C(c1ccc(Cl)cc1)c1ccccc1Cl`, the AC50 in [1] is 5.35 µM (active); in [2] it was 20 µM (active); in test [3], 11.8 µM (active); in [4] it was 10.7 µM (active); in test [5], 26.4 µM (active); in test [7], 10.3 µM (active). Also, the AC50 in [8] is 20 µM (active); in [9], 8.34 µM (active); in [13], 26.1 µM (active); in test [14], 16.7 µM (active); in test [15], 23.5 µM (active); in test [16], 20 µM (active). Also, the half-maximal activity concentration (AC50) in test [17] was 30 µM (active); in test [20], 28.2 µM (active). Moreover, the result in test [6], in test [10], in test [11], in [12], in [18] and in test [19] was inactive.
Take `COCCOCCO`: the outcome in [1], in test [2], in [3], in test [4], in [5] and in test [6] was inactive. Further, the outcome in test [7], in [8], in [9], in test [10], in [11] and in test [12] was inactive. The outcome in test [13], in test [14], in test [15], in test [16], in [17] and in test [18] was inactive. For the same compound, the outcome in test [19] and in test [20] was inactive.
Regarding `c1nc[nH]n1`, the outcome in test [1], in test [2], in [3], in [4], in test [5] and in [6] was inactive. Besides, the result in test [7], in [8], in test [9], in test [10], in test [11] and in [12] was inactive. In addition, the result in test [13], in test [14], in test [15], in [16], in test [17] and in [18] was inactive. The outcome in test [19] and in test [20] was inactive.
On to `CN(C)C(=O)Cl`, for which the result in test [1], in [2], in [3], in test [4], in test [5] and in [6] was inactive. Also, the result in test [7], in test [8], in [9], in test [10], in test [11] and in [12] was inactive. The outcome in [13], in test [14], in test [15], in [16], in test [17] and in test [18] was inactive. The result in test [19] and in [20] was inactive.
With `CCCCc1ccccc1`, the result in test [1], in test [2], in test [3], in test [4], in test [5] and in test [6] was inactive. Besides, the outcome in [7], in [8], in test [9], in [10], in [11] and in [12] was inactive. Further, the outcome in [13], in test [14], in test [15], in [16], in test [17] and in test [18] was inactive. The outcome in test [19] and in test [20] was inactive.
For the compound `CCCCC(CC)COP(=O)(Oc1ccccc1)Oc1ccccc1` (stereo not given), the concentration at half-maximal activity (AC50) was 10.4 µM (active) in [1]; 20 µM (active) in [2]; 20 µM (active) in [3]; 20 µM (active) in test [4]; 3.09 µM (active) in test [11]; 20 µM (active) in [20]. The outcome in [5], in test [6], in test [7], in test [8], in test [9] and in [10] was inactive. Besides, the result in [12], in [13], in [14], in [15], in test [16] and in test [17] was inactive. For the same compound, the result in test [18] and in test [19] was inactive.
